Calls of active or inactive are those of the source.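 Rule for the calls, unless noted: active = inhibition of the reporter signal at or above 50%; inactive = inhibition below 50%.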
Assay: blockers of RIG-like receptor reporter activation – cell-based, Sendai virus stimulus, luciferase, 10K MLSCN set, TLR/RLR signaling modifier project, primary screen (AID 602276;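 active = inhibition at or above 50% at 10 µM; inactive = inhibition below 50%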;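 note: firefly luciferase from ISG56 promoter only with Renilla not read in this screen; 0% = Sendai virus plus DMSO and 100% = medium plus DMSO without virus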)
Conditions: HEK293 RL24 IRF3 luciferase reporter, at 10 µM, stronger effect = higher value

inhibition, inactive:
NC(=O)c1ccsc1NC(=O)COC(=O)Cc1ccsc1 9.36%
CCCc1ccccc1OCCNC(C)=O -4.34%
O=C(O)C1CCCCC1C(=O)Nc1ccccn1 (centres undefined) 7.72%
O=C(c1cccc2c1C(=O)N(Cc1cccnc1)C2)N1CCN(c2ccccc2)CC1 13.7%
CCCCCCn1c(CN2CCCC(C)C2)nc2c1c(=O)n(C)c(=O)n2C (centres undefined) 17.5%
Cc1nnc(SCCCn2c(N3CCCCC3)nc3c2c(=O)[nH]c(=O)n3C)s1 8.32%
Cc1cc(NC(=O)Cc2c(F)cccc2Cl)no1 14.4%
Cc1cc(C(=O)COC(=O)c2n[nH]c3ccccc23)c(C)n1C 5.43%
COc1ccc(NC(=O)CSc2ccccn2)cc1OC -19.5%
O=C(NC1CCCCCC1)c1cc(S(=O)(=O)N2CCC3(CC2)OCCO3)ccc1F -15.5%
O=C(CN(CC1CCCO1)S(=O)(=O)c1ccc(S(=O)(=O)NC2CC2)cc1)Nc1ccccc1 (centres undefined) 7.42%
CCN(CC(=O)Nc1ccc2c(c1)CCC2)Cc1nc2ccccc2c(=O)[nH]1 13.7%
O=C(Nc1ccc(-c2nc3ncccc3o2)cc1)c1ccc(Br)o1 -28.6%
COC(=O)Cc1cc(=O)n(-c2ccccc2)[nH]1 17.9%
CN(C)c1ccc(C2C3=C(CCCC3=O)OC3=C2C(=O)CCC3)cc1 14.3%
CCOC(=O)N1CCN(C(=O)CN(Cc2ccccc2)S(=O)(=O)c2ccc(OC)c(C)c2)CC1 -4.93%
CC1Cc2ccccc2N1CC(=O)NC(=O)NCc1ccco1 (centres undefined) 16.6%
CN(c1ccccc1C(=O)NCC1CCCO1)S(C)(=O)=O (centres undefined) 15.7%
O=C(CSc1ccc(-c2ccccc2)nn1)N1CCOCC1 5.28%
O=C(CCC(=O)OCC(=O)c1ccccc1)NC1CCCCC1 -0.183%
N#Cc1c(-c2ccc3c(c2)OCO3)csc1N -35.4%
CCCN1CCN(C(=O)Cn2cccc2C(=O)c2ccccc2)CC1 7.77%
CCCCOC(=O)Nc1nccs1 -8.28%
c1ccc2c(SCc3cn4cccnc4n3)ncnc2c1 3.66%

Assay: TLR3 IRF3 reporter activation blockers – cell-based, poly I:C stimulus, luciferase, 10K MLSCN set, primary screen (AID 602277)
Conditions: HEK293-TLR3 RL24 IRF3 luciferase reporter, at 10 µM, stronger effect = higher value

inhibition, inactive:
CC(C)OC(=O)c1cc(NC(=O)C2C3CCC(O3)C2C(=O)O)cc(C(=O)OC(C)C)c1 (centres undefined) 13.2%
O=C(CSc1nnc(-c2ccc(Br)cc2)n1C1CCCCC1)N1CCCC1 -4.51%
O=C(c1nn2cccnc2c1Cl)N1CCN(c2ccccc2)CC1 1.58%
CCCN1Cc2cccc(C(=O)NC3CCCC3)c2C1=O 22.8%
CS(=O)(=O)N(CC(=O)Nc1ccc2c(c1)OCO2)Cc1ccc(Cl)cc1 17.7%
COC(=O)C1C2C=CC3(CN(CC4CCCO4)C(=O)C13)O2 (centres undefined) 11.6%
Cc1ccc(F)cc1NC(=O)C1CCCN(c2ncccn2)C1 (centres undefined) 9.04%
CC(OC(=O)c1ccco1)C(=O)NCc1cccs1 (centres undefined) 25.3%
CCc1nnc(NC(=O)CSc2nnc(-c3ccccc3OC)n2-c2ccccc2)s1 8.06%
FC(F)(F)c1ccc(Sc2nnc(-c3cccs3)n2CC2CCCO2)nc1 (centres undefined) 6.99%
O=C(O)c1ccc(NC(=O)c2cccs2)cc1 13.8%
Cc1ccc(Nc2nc(N)nc(CN3CCN(Cc4ccc5c(c4)OCO5)CC3)n2)cc1 7.26%
CCOC(=O)Cc1csc(NC(=O)c2cccc(OC)c2)n1 -6.24%
C=CCNc1nc2c(c(=O)n(C)c(=O)n2C)n1CCCCCC -34.5%
O=C(Nc1cccnc1)c1cc2c(ccc3ccccc32)o1 -135%
COc1cccc(Nc2nnc(SCC(=O)N3CC(C)OC(C)C3)s2)c1 (centres undefined) -10%
NC(=O)c1ccsc1NC(=O)COC(=O)Cc1ccsc1 10.7%
CCCc1ccccc1OCCNC(C)=O 3.6%
O=C(O)C1CCCCC1C(=O)Nc1ccccn1 (centres undefined) 0.963%
O=C(c1cccc2c1C(=O)N(Cc1cccnc1)C2)N1CCN(c2ccccc2)CC1 9.9%
CCCCCCn1c(CN2CCCC(C)C2)nc2c1c(=O)n(C)c(=O)n2C (centres undefined) 9.02%
Cc1nnc(SCCCn2c(N3CCCCC3)nc3c2c(=O)[nH]c(=O)n3C)s1 17.6%
Cc1cc(NC(=O)Cc2c(F)cccc2Cl)no1 19.6%
Cc1cc(C(=O)COC(=O)c2n[nH]c3ccccc23)c(C)n1C -24.2%
COc1ccc(NC(=O)CSc2ccccn2)cc1OC -27.7%
O=C(NC1CCCCCC1)c1cc(S(=O)(=O)N2CCC3(CC2)OCCO3)ccc1F -37.6%
O=C(CN(CC1CCCO1)S(=O)(=O)c1ccc(S(=O)(=O)NC2CC2)cc1)Nc1ccccc1 (centres undefined) 7.34%
CCN(CC(=O)Nc1ccc2c(c1)CCC2)Cc1nc2ccccc2c(=O)[nH]1 14.8%
O=C(Nc1ccc(-c2nc3ncccc3o2)cc1)c1ccc(Br)o1 -98.2%
COC(=O)Cc1cc(=O)n(-c2ccccc2)[nH]1 21.3%
CN(C)c1ccc(C2C3=C(CCCC3=O)OC3=C2C(=O)CCC3)cc1 17%
CCOC(=O)N1CCN(C(=O)CN(Cc2ccccc2)S(=O)(=O)c2ccc(OC)c(C)c2)CC1 1.48%
CC1Cc2ccccc2N1CC(=O)NC(=O)NCc1ccco1 (centres undefined) 19%
CN(c1ccccc1C(=O)NCC1CCCO1)S(C)(=O)=O (centres undefined) 14.6%
O=C(CSc1ccc(-c2ccccc2)nn1)N1CCOCC1 -10.6%
N#Cc1c(-c2ccc3c(c2)OCO3)csc1N -84.4%
CCCN1CCN(C(=O)Cn2cccc2C(=O)c2ccccc2)CC1 11.7%
CCCCOC(=O)Nc1nccs1 -28.8%
c1ccc2c(SCc3cn4cccnc4n3)ncnc2c1 -0.28%

inhibition, active:
O=C(CCC(=O)OCC(=O)c1ccccc1)NC1CCCCC1 97.3%
